Compound activity: PubChem, Broad Institute
HIV Env fusion: inhibitors of HIV-1 Env-driven cell-cell fusion, primary screen, HeLa-JRFL effector, CEM21 target cells, luciferase; inhibition, % at 12.3 µM; 360,000 tested, 1.1% active; AID 651610, 2012;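 active = mean replicate inhibition score of at least 50 and every replicate individually at or above 50; inconclusive = only one of the two criteria met; inactive = mean below 50 and not all replicates reaching 50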
Wnt bcat act: Wnt/beta-catenin pathway activators, primary screen, cell-based, plate reader, single point. 300,000 tested, 1.2% active. activation, % at 9.35 µM. Wnt/beta-catenin reporter cell assay, activator; in the data active = activation above about 30%, passing the limit was not always enough; inconclusive = no clear call, values can overlap the other calls
esBAF inh: Bmi1 luciferase reporter increase in mESCs, primary screen, esBAF inhibitor project, mouse ES cells, Bmi1 luciferase knock-in, single point; AID 602393, 2012; 350,000 tested, 2% active; 24 h; 100% = twice the neutral-well signal; reporter increase, % at 12.5 µM; in the data active = activation above about 40%; inconclusive = no clear call, values can overlap the other calls;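 also: a rise in the Bmi1 reporter signal indicates esBAF inhibition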
MITF act: activators of MITF-driven TRPM1 promoter reporter, primary screen, cell-based, SK-MEL-5, luciferase, single point. SK-MEL-5 TRPM1-promoter luciferase, 24 h; % of positive control, neutral wells = 0. activation, % at 12.5 µM. 300,000 tested, 0.75% active. AID 588334, 2011;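 active = mean activation of at least 80% with every replicate also reaching 80%; inconclusive = mean reaches 80% but some replicate falls short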
miR122 inh: miR-122 Renilla sensor signal increase in Huh7, primary screen, miR-122 inhibitor project, cell-based, single point, plate reader | activation (reporter increase), % at 12.5 µM | 340,000 tested, 0.3% active | Huh7 miR-122 Renilla luciferase sensor, 48 h; neutral wells = 0, positive control = 100 | AID 602342, 2012;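 active = mean replicate activation score at least 90 and every replicate individually at or above 90; inconclusive = only one of the two criteria met; inactive = neither criterion met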;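 also: higher luciferase means less miR-122 activity so hits act as miR-122 inhibitors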
A number is an active result; [ ] = dose if it differs, or a comment. Only some compounds are listed: those with a hit (about 3.4% of all), similar ones and a draw of the others.

`CCC(=O)N1CCn2c1nc1ccccc12` gave Wnt bcat act inactive, esBAF inh inactive, MITF act inactive and miR122 inh inactive.
`Cc1cc(C(=O)CSc2ncccn2)c(C)n1-c1cccc(F)c1` gave HIV Env fusion inactive, Wnt bcat act 82, MITF act inactive and miR122 inh inactive.
For COc1cc([C@@H]2C[C@H]3CN(c4ccccc4)C(=O)[C@]34CCCN24)cc(OC)c1OC the results were HIV Env fusion inactive, Wnt bcat act inactive, esBAF inh inactive, MITF act inactive and miR122 inh inactive.
`COc1ccc(CCNC(=O)C(=O)NCc2ccccn2)cc1` gave HIV Env fusion inactive, Wnt bcat act 37, esBAF inh inactive, MITF act inactive and miR122 inh inactive.
Screening COc1ccc(S(=O)(=O)N(C)C[C@@H]2Oc3cc(C4=CCCC4)ccc3S(=O)(=O)N([C@@H](C)CO)C[C@H]2C)cc1 returned HIV Env fusion inactive, esBAF inh inactive and miR122 inh inactive.
`NC(=O)c1cccc(-c2noc(-c3ccccc3F)n2)c1` gave HIV Env fusion inactive, Wnt bcat act inactive, esBAF inh inactive, MITF act inactive and miR122 inh inactive.
Screening COc1ccc(-c2cc(C(=O)Nc3cc(OC)c(OC)c(OC)c3)[nH]n2)c(C)c1 returned HIV Env fusion inactive, Wnt bcat act inactive, esBAF inh inactive and miR122 inh inactive.
Screening CCCNC(=O)N(C)C[C@@H]1Oc2cc(-c3ccccc3F)ccc2S(=O)(=O)N([C@H](C)CO)C[C@@H]1C returned HIV Env fusion inactive and esBAF inh inactive.
`CO[C@@H]1CN(C)C(=O)c2ccc(NS(C)(=O)=O)cc2OC[C@H](C)N(C(=O)c2ccc3c(c2)OCO3)C[C@H]1C` gave HIV Env fusion inactive, esBAF inh inactive and miR122 inh inactive.
For CC(=O)C1=C(C)N(Cc2ccc(Cl)cc2)C(=S)NC1c1cccc(Br)c1 (centres undefined) the results were HIV Env fusion 70.4 and Wnt bcat act inactive.
Cc1ccc(N2CN(Cc3ccco3)CNC2=S)cc1 was read as HIV Env fusion inactive, Wnt bcat act 36, MITF act inactive and miR122 inh inactive.
Screening C[C@H](CO)N1C[C@H](C)[C@H](CN(C)S(=O)(=O)c2cccs2)Oc2ccc(NC(=O)Cc3ccccc3)cc2CC1=O returned HIV Env fusion 96[16.7 µM], esBAF inh inactive and miR122 inh inactive.
O=C(C[C@H]1CC[C@@H](NC(=O)C2CC2)[C@@H](CO)O1)NCc1ccncc1 was read as HIV Env fusion inactive and esBAF inh inactive.
CCOC(=O)c1c(C)[nH]c2cc(Br)c(O)cc12 was read as HIV Env fusion inactive, Wnt bcat act 48, esBAF inh 54 and miR122 inh inactive.
O=C(CSc1nc2ccccc2c(=O)n1NC(=O)c1ccccc1)c1ccccc1 was read as HIV Env fusion inactive, esBAF inh inactive, MITF act inactive and miR122 inh inactive.
CCC(=O)N[C@H]1CC[C@H](CC(=O)NCc2ccccc2OC)O[C@H]1CO was read as HIV Env fusion inactive and esBAF inh inactive.
`COCCNC(=O)c1ccc2c3n(nc2c1)-c1ccccc1CO3` gave HIV Env fusion inactive, Wnt bcat act inactive, esBAF inh 53, MITF act inactive and miR122 inh inactive.
`COC(=O)c1c(NC(=O)CN2CCC3(O)CCCCC3C2c2ccc(F)cc2)sc(C)c1C` (centres undefined) gave HIV Env fusion inactive, MITF act inactive and miR122 inh inactive.
`C/C=C/c1cnc2c(c1)C(=O)N([C@@H](C)CO)C[C@H](C)[C@@H](CN(C)C(=O)Nc1ccc(OC)cc1)O2` gave HIV Env fusion inactive, esBAF inh inactive and miR122 inh inactive.
For C[C@@H]1CN([C@@H](C)CO)C(=O)c2cc(N(C)C)ccc2O[C@@H]1CN(C)Cc1ccc(C(=O)Nc2ccccc2N)cc1 the results were HIV Env fusion inactive, esBAF inh inactive and miR122 inh 254[16.7 µM].
Screening CC(C)CC#Cc1ccc2c(c1)O[C@@H](CN(C)Cc1ccccn1)[C@H](C)CN([C@H](C)CO)S2(=O)=O returned HIV Env fusion 91[16.7 µM], esBAF inh inactive and miR122 inh inactive.
CSc1nsc(N/N=C/c2ccc3c(c2)OCO3)c1C#N was read as HIV Env fusion inactive, Wnt bcat act inactive and MITF act 92.
Screening COc1ccc(-c2cn3c(C)c(C(=O)Nc4cccc(C)n4)sc3n2)cc1 returned Wnt bcat act inactive, esBAF inh 55.2, MITF act inactive and miR122 inh inactive.
Cc1cc(OCc2cc(C(=O)N(C)CCOc3ccccc3)no2)cc(C)c1Cl was read as HIV Env fusion inactive, Wnt bcat act inactive, esBAF inh inactive, MITF act inactive and miR122 inh inactive.
CC1CCCCN1C(=O)COC(=O)c1cc(Cl)c2c(c1)OCO2 (centres undefined) was read as HIV Env fusion inactive, Wnt bcat act inactive, esBAF inh 55, MITF act inconclusive and miR122 inh inactive.
C[C@@H]1CN([C@@H](C)CO)C(=O)c2cc(-c3ccc(F)cc3)cnc2O[C@H]1CN(C)C(=O)NC1CCCC1 was read as HIV Env fusion inactive, esBAF inh inactive and miR122 inh inactive.
For NC(=O)c1ccccc1NC(=O)COc1ccc2c(c1)OCO2 the results were HIV Env fusion inactive, Wnt bcat act inactive, esBAF inh 48, MITF act 132 and miR122 inh inactive.
For O=C(c1cc2ccccc2[nH]1)N1CCOCC1 the results were HIV Env fusion inactive, Wnt bcat act 36 and MITF act inactive.
`CN(C)c1ccc(N/C=C/C(=O)c2ccco2)cc1` gave HIV Env fusion inactive, Wnt bcat act 42.9, esBAF inh inactive, MITF act inactive and miR122 inh inactive.
For CN(C)CCCNC(=O)[C@@H]1[C@@H](CO)[C@@H]2Cn3c(ccc(-c4ccccc4)c3=O)[C@H]1N2C(=O)CC1CC1 the results were HIV Env fusion inactive and esBAF inh inactive.
